Among the data in PubChem BioAssay (NCI) are growth values, retold here.

This is part of a sample that, as a whole, favours compounds with a hit. Of some 83,000 tested, about 20% had one in any assay.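 A percent growth of 40 corresponds to 60% growth inhibition; 0 means no net growth; -100 means all cells died. Active threshold: below 10.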 A number with no mark means an inactive call. Activity calls are given as the source filed them.

Test systems include SR leukemia; RPMI-8226 leukemia; OVCAR-8 ovarian; OVCAR-5 ovarian; OVCAR-4 ovarian; SK-OV-3 ovarian; IGROV1 ovarian; OVCAR-3 ovarian; NCI/ADR-RES ovarian; T-47D breast; BT-549 breast; MDA-MB-435 melanoma; MCF7 breast; HCT-116 colon; HCC-2998 colon; KM12 colon; MDA-MB-468 breast.
What all share (assay): NCI-60 one-dose screen, 48 h (100 = growth as untreated, 0 = no growth, -100 = all killed)
What all share (settings): 10 µM unless noted

For the molecule `CSc1ccc(C(=O)Nc2ccc3nnn(/C(C#N)=C/c4ccccn4)c3c2)cc1`, the growth with SR leukemia was -9.41% (active); in the assay on RPMI-8226 leukemia it was -40.8% (active); in the assay on OVCAR-8 ovarian, 10%; with OVCAR-5 ovarian it was -77.4% (active); in the assay on OVCAR-4 ovarian it was 37%; in the assay with SK-OV-3 ovarian, 64.4%. Also, the growth in the assay with IGROV1 ovarian is -44.9% (active); in the assay on OVCAR-3 ovarian, -30.8% (active); in the assay on NCI/ADR-RES ovarian, 11.2%; in the assay on T-47D breast, -45.3% (active); in the assay on BT-549 breast, -67.9% (active); in the assay on MDA-MB-435 melanoma, -20.9% (active). In addition, the growth with MCF7 breast is -79% (active); in the assay on HCT-116 colon it was -5.03% (active); in the assay on HCC-2998 colon, -76.3% (active); in the assay with KM12 colon, -57.1% (active); in the assay on MDA-MB-468 breast it was -69.1% (active).
With `Cc1c(C(=O)NNC(=O)c2ccc(Cl)cc2)nnn1-c1ccc(Cl)cc1`, the growth is 84.4% in the assay on SR leukemia; 95.7% with RPMI-8226 leukemia; 104% in the assay with OVCAR-8 ovarian; 93.6% with OVCAR-5 ovarian; 92.4% in the assay on OVCAR-4 ovarian; 82.3% in the assay with SK-OV-3 ovarian. Moreover, the growth is 106% in the assay with IGROV1 ovarian; 114% in the assay with OVCAR-3 ovarian; 91.3% with NCI/ADR-RES ovarian; 89.9% in the assay on T-47D breast; 94.1% in the assay with BT-549 breast; 98.5% in the assay on MDA-MB-435 melanoma. Besides, the growth with MCF7 breast is 81.2%; in the assay with HCT-116 colon, 85.3%; with HCC-2998 colon it was 109%; in the assay with KM12 colon, 101%; in the assay on MDA-MB-468 breast, 89.4%.
Turning to `Cc1cc(C)cc(C(=O)Nc2cccc(-c3cn(-c4ccc(S(N)(=O)=O)cc4)nn3)c2)c1`, the growth is 51.6% in the assay with SR leukemia; 89.8% with RPMI-8226 leukemia; 18.7% in the assay on OVCAR-8 ovarian; 81.5% with OVCAR-5 ovarian; 42.1% in the assay on OVCAR-4 ovarian; 9.56% (active) in the assay with SK-OV-3 ovarian. Besides, the growth in the assay on IGROV1 ovarian is 15.4%; in the assay with OVCAR-3 ovarian it was 87.4%; with NCI/ADR-RES ovarian, 55.9%; with T-47D breast, 35%; with BT-549 breast, 67.8%; with MDA-MB-435 melanoma it was 85.9%. Further, the growth was 31.5% in the assay with MCF7 breast; 39.8% with HCT-116 colon; 49.9% in the assay with HCC-2998 colon; 36.1% in the assay on KM12 colon; 41% in the assay on MDA-MB-468 breast.
In the case of `Cc1c(C(=O)NNC(=O)c2ccc(Cl)cc2)nnn1-c1ccc(Br)cc1`, the growth in the assay on SR leukemia was 84.3%; in the assay on RPMI-8226 leukemia, 98.2%; in the assay on OVCAR-8 ovarian, 103%; in the assay on OVCAR-5 ovarian, 95.2%; in the assay with OVCAR-4 ovarian it was 96.5%; in the assay with SK-OV-3 ovarian, 90.2%. In addition, the growth with IGROV1 ovarian was 105%; in the assay on OVCAR-3 ovarian, 115%; with NCI/ADR-RES ovarian, 97.5%; in the assay with T-47D breast it was 93%; in the assay with BT-549 breast, 96.5%; in the assay on MDA-MB-435 melanoma it was 100%. For the same molecule, the growth in the assay with MCF7 breast is 84.3%; in the assay on HCT-116 colon, 89.5%; with HCC-2998 colon it was 105%; in the assay on KM12 colon it was 104%; with MDA-MB-468 breast, 95.6%.
With `CCN(CC)C(=O)N/C(N)=N/c1nc2ccccc2s1`, the growth was 32% in the assay with SR leukemia; 31.5% with RPMI-8226 leukemia; 55.5% in the assay on OVCAR-8 ovarian; 72.4% with OVCAR-5 ovarian; 22.2% in the assay with OVCAR-4 ovarian; 71.9% in the assay with SK-OV-3 ovarian. Further, the growth in the assay with IGROV1 ovarian was 72.1%; with OVCAR-3 ovarian it was 68.2%; in the assay with NCI/ADR-RES ovarian it was 23.3%; with T-47D breast it was 12.6%; with BT-549 breast, 16.5%; in the assay with MDA-MB-435 melanoma, 37.5%. Further, the growth is 37.6% in the assay on MCF7 breast; 43.4% in the assay on HCT-116 colon; 88.2% in the assay on HCC-2998 colon; 73.9% in the assay on KM12 colon; 5.79% (active) in the assay on MDA-MB-468 breast.
`CC1=C(C(=O)OC(C)C)C(c2cccc(O)c2)NC(=S)N1` (stereo not drawn): the growth is 90.7% in the assay with SR leukemia; 88.9% in the assay on RPMI-8226 leukemia; 104% with OVCAR-8 ovarian; 104% in the assay with OVCAR-5 ovarian; 98% in the assay on OVCAR-4 ovarian; 97.9% with SK-OV-3 ovarian. Further, the growth was 110% with IGROV1 ovarian; 120% with OVCAR-3 ovarian; 105% in the assay on NCI/ADR-RES ovarian; 93.7% in the assay on T-47D breast; 127% with BT-549 breast; 104% with MDA-MB-435 melanoma. Besides, the growth with MCF7 breast was 90.6%; with HCT-116 colon, 102%; in the assay with HCC-2998 colon, 105%; in the assay with KM12 colon it was 106%; with MDA-MB-468 breast, 92%.
For `COc1ccc(/C=C2\C(=O)Nc3ccc(Cl)cc32)cc1OCc1ccccn1`, the growth in the assay with SR leukemia is 31.4%; with RPMI-8226 leukemia it was 39.5%; with OVCAR-8 ovarian, 31.6%; in the assay with OVCAR-5 ovarian, 50%; in the assay with OVCAR-4 ovarian it was 8.08% (active); in the assay with SK-OV-3 ovarian, 63.3%. Also, the growth with IGROV1 ovarian was 45.5%; in the assay on OVCAR-3 ovarian, 51.6%; with NCI/ADR-RES ovarian, 27.3%; in the assay with T-47D breast it was 51.9%; in the assay on BT-549 breast it was 46.1%; with MDA-MB-435 melanoma it was 75.1%. Besides, the growth was 34.7% in the assay with MCF7 breast; 21.1% in the assay on HCT-116 colon; 79.6% with HCC-2998 colon; 75.2% in the assay with KM12 colon; 59% in the assay with MDA-MB-468 breast.
Take `CC1=C(C(=O)OCc2ccccc2)C(c2ccc(-n3cncn3)cc2)n2c(nc3ccccc32)N1` (stereo not drawn): the growth in the assay on SR leukemia is 18%; with RPMI-8226 leukemia it was 35.4%; in the assay with OVCAR-8 ovarian it was 86.6%; in the assay on OVCAR-5 ovarian, 79.3%; in the assay with OVCAR-4 ovarian it was 83.2%; with SK-OV-3 ovarian, 73.8%. The growth in the assay with IGROV1 ovarian was 62.2%; with OVCAR-3 ovarian it was 24.2%; with NCI/ADR-RES ovarian, 41.5%; in the assay with T-47D breast, 65.1%; in the assay with BT-549 breast, 52.9%; in the assay on MDA-MB-435 melanoma, -12.5% (active). Moreover, the growth in the assay with MCF7 breast is 13.1%; in the assay on HCT-116 colon, 41.3%; in the assay with HCC-2998 colon it was 75.4%; in the assay with KM12 colon it was 39.5%; in the assay with MDA-MB-468 breast it was -18.8% (active).
Take `O=C(/C=C/c1ccc(-c2ccccc2)cc1)c1nc2ccccc2n1Cc1ccc(F)cc1`: the growth in the assay on SR leukemia is 1.5% (active); in the assay on RPMI-8226 leukemia, -2.77% (active); in the assay with OVCAR-8 ovarian, 46%; in the assay on OVCAR-5 ovarian it was 43.5%; in the assay on OVCAR-4 ovarian, 55.2%; with SK-OV-3 ovarian, 82.2%. In addition, the growth in the assay on IGROV1 ovarian was 55.7%; with OVCAR-3 ovarian, 28.8%; with NCI/ADR-RES ovarian, 49.6%; in the assay with T-47D breast, 18.3%; with BT-549 breast it was 27.5%; in the assay with MDA-MB-435 melanoma, 15.6%. In addition, the growth was 14.7% in the assay with MCF7 breast; 13.8% with HCT-116 colon; 31.5% in the assay with HCC-2998 colon; 49.4% in the assay with KM12 colon; 25.8% in the assay with MDA-MB-468 breast.
